# HSF1 inhib = HSF1 inhibition | NIH3T3-HGL HSE-luciferase, MG132-induced, luminescence 8 h; stronger effect = lower value | activity change, negative = inhibition, % at 7.5 µM (by protocol) | 300,000 compounds, 0.77% hits;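 active = more than half of replicate wells show activity change below -50%, luminescence cut by over half; inconclusive = some wells, but at most half, below -50%; inactive = no replicate well below -50%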;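 also: luciferase reports HSF-1 transcriptional activity via heat shock element; 0% = median of DMSO wells and -100% = zero luminescence signal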
# esBAF inh = inhibitors of esBAF chromatin remodeling in mouse ES cells; Bmi1-luciferase knock-in reporter, 24 h; 100% = twice the neutral-well signal; reporter increase, % at 12.5 µM; 350,000 compounds, 2% hits; AID 602393; in the data active = activation above about 40%; inconclusive = no clear call, values can overlap the other calls;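 also: 0% = median of the plate's neutral control wells and 100% = double that signal; a rise in the Bmi1 reporter signal indicates esBAF inhibition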
# MITF TRPM1 HTS = MITF TRPM1 promoter activation in melanoma cells; SK-MEL-5 TRPM1-promoter luciferase, 24 h; % of positive control, neutral wells = 0; activation, % at 12.5 µM; 300,000 compounds, 0.75% hits; AID 588334;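 active = mean activation of at least 80% with every replicate also reaching 80%; inconclusive = mean reaches 80% but some replicate falls short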;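 also: 0% = neutral control wells and 100% = parthenolide positive control wells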
# Wnt act = activates Wnt/beta-catenin signaling in a reporter cell assay. 300,000 compounds, 1.2% hits. AID 743398. activation, % at 9.35 µM. activator, plate reader; in the data active = activation above about 30%, passing the limit was not always enough; inconclusive = no clear call, values can overlap the other calls;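 also: 0% = neutral control wells and 100% = positive control wells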
# HSF-1 act = increases HSF-1 driven luciferase reporter signal; NIH3T3-HGL HSF-1 luciferase reporter, MG132, 8 h; 100% = twice DMSO control signal; activation, % at 9 µM; 300,000 compounds, 1.7% hits;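 active = mean replicate activation of at least 50% with a set share of replicates each reaching 50%; inconclusive = only one of those two conditions met; inactive = mean below 50% and too few replicates reaching it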;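 also: 0% = median of the neutral control wells and 100% = twice that signal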
# Starred values were filed as active, the others as inactive; u = inconclusive; x = no result given. This is a sample that favours compounds with a hit; in the whole collection about 3.9% have one here.
SMILES,HSF1 inhib,esBAF inh,MITF TRPM1 HTS,Wnt act,HSF-1 act
CC(C)NC(=O)N(C)C[C@H]1Oc2ncc(C#CC3(O)CCCC3)cc2C(=O)N([C@H](C)CO)C[C@H]1C,x,-2.5,x,x,x
CCCC(=O)Nc1ccc(C#Cc2ccccc2)cc1,28.4,54.4*,95.9*,37.6*,61.3*
COc1ccc(NC(=O)N2C[C@@H](O)COC[C@H]3O[C@@H](CC(=O)NCc4ccccc4OC)CC[C@@H]32)cc1,x,0.6,x,x,x
COc1ccc(C(C)NC(=O)Cc2ccc(Br)cc2)cc1 (stereo unspecified),21.9,x,19.8,x,60.9*
Cc1noc(C)c1NC(=O)N(C)C[C@H]1Oc2ccc(NC(=O)NC(C)C)cc2CC(=O)N([C@H](C)CO)C[C@@H]1C,x,-2.4,x,x,x
Cc1cc(C)n(Cc2ccc(NC(=O)c3nn(C)cc3[N+](=O)[O-])cc2)n1,69.3,-3.6,-35.7,x,131.4*
c1cnc(SCCCOc2ccc3ccccc3c2)nc1,12.9,37.6,78.4,-0.5,29.9
C=CCNc1nc(C(=O)OC(C)C(=O)c2ccc(C)cc2)cs1 (stereo unspecified),x,56.8*,28.6,22.0,x
CN(C)C(=O)c1cccc(-c2ccc3c(c2)[C@@H]2[C@@H](CCN2C(=O)c2ccc(F)cc2)[C@H](CO)N3C)c1,x,6.9,x,x,x
COc1cccc(CNC(=O)C[C@@H]2C=C[C@H](NS(=O)(=O)c3ccccc3OC)[C@@H](CO)O2)c1,x,-0.3,x,x,x
Oc1c(Br)cc(Br)cc1C=Nc1ccc2c(c1)OCO2,x,x,-1.3,x,x
CCCn1c(=N)n(CC(=O)C(C)(C)C)c2ccccc21,-4.3,-0.8,x,-2.0,-15.9
CO[C@H]1CN(C)C(=O)c2cc(NS(C)(=O)=O)ccc2OC[C@H](C)N(S(C)(=O)=O)C[C@H]1C,x,1.8,x,x,x
COc1ccc(S(=O)(=O)Nc2cccc3c2O[C@@H](CN(C)S(=O)(=O)c2ccccc2)[C@H](C)CN([C@@H](C)CO)C3=O)cc1,x,2.5,x,x,x
O=C(NCCc1cccs1)C1CC(c2ccc([N+](=O)[O-])cc2)=NO1 (stereo unspecified),21.3,58.8*,90.5*,34.4*,29.2
C[C@@H]1CN([C@H](C)CO)S(=O)(=O)c2ccc(/C=C/c3ccccc3)cc2O[C@@H]1CN(C)Cc1cccnc1,x,-1.7,x,x,x
CCCN(C)C[C@@H]1Oc2ncc(-c3ccccc3)cc2C(=O)N([C@H](C)CO)C[C@@H]1C,x,2.0,x,x,x
CCOC(=O)C1=C(C)N(CCC(=O)O)C(=O)NC1c1ccccc1Cl (stereo unspecified),-77.0*,-6.5,6.0,-0.7,-82.2
C[C@H](O)C#Cc1ccc2c(c1)O[C@@H](CN(C)Cc1ccccn1)[C@@H](C)CN([C@@H](C)CO)S2(=O)=O,x,0.9,x,x,x
Cc1ccc(OCCn2c(=O)n(C)c3ccccc32)cc1,28.2,84.5*,39.4,13.4,58.8*
COc1ccc(CNC(=O)CN2CCN(c3ccccc3)CC2)cc1,3.9,0.7,-1.7,-0.3,15.1
O=c1c2sccc2nc(SCc2ccc([N+](=O)[O-])cc2)n1Cc1ccccn1,19.0,x,35.3,8.8,58.8*
COc1ccc(OC)c(C(C[N+](=O)[O-])c2c(C)cc3ccccn23)c1 (stereo unspecified),88.3,-7.6,-23.2,-3.3,112.1*
Cc1ccccc1NC(=O)C(=O)Nc1ccccc1C,32.8,45.3*,42.6,27.5,39.9
COc1ccc(NC(=O)CSc2ccccn2)c([N+](=O)[O-])c1,8.9,u,x,38.9*,33.2
SMILES,HSF1 inhib,esBAF inh,MITF TRPM1 HTS,Wnt act,HSF-1 act
CCc1ccccc1NC(=O)CN1CCN(CC(=O)Nc2ccc3c(c2)OC2(CCCCC2)O3)CC1,x,4.7,-15.2,-4.4,x
Cc1ccc(S(=O)(=O)N[C@H]2CC[C@@H](CCNC(=O)C3CCCCC3)O[C@H]2CO)cc1,x,3.8,x,x,x
O=C(Nc1nc(-c2ccccc2)cs1)c1cccs1,12.6,61.6*,60.6,x,49.9
O=C(NCc1ccccc1Cl)C1CCCN(c2nc3ccsc3c(=O)s2)C1 (stereo unspecified),-1.0,x,x,x,-8.0
C#CCOc1ccc(C2C3=C(CC(C)(C)CC3=O)N(CC(=O)O)C3=C2C(=O)CC(C)(C)C3)cc1OC,31.2,-7.8,x,-2.2,60.5*
CSc1nnc([C@H](Cc2c[nH]c3ccccc23)NC(=O)OC(C)(C)C)o1,3.2,21.9,x,19.7,-6.1
Clc1cccc2sc(N3CCCC3)nc12,-9.3,x,21.1,11.1,-2.5
CC(=O)NC(CSC(CC(=O)c1ccco1)c1ccc(C)cc1)C(=O)O (stereo unspecified),17.5,42.7*,38.7,9.3,u
c1ccc(-n2ncc3c(NCCN4CCOCC4)ncnc32)cc1,7.8,46.9*,38.0,47.2*,26.1
CC(=O)c1cccc(-c2csc(N3CCC(C(N)=O)CC3)n2)c1,x,-2.6,5.5,4.1,x
CC(C)/C=C1\CCc2c([nH]c3ccccc23)C1=O,16.5,x,29.0,9.9,35.5
CCN(C[C@@H]1[C@@H](c2ccccc2)[C@@H](CO)N1C(C)=O)C(=O)c1ccccn1,x,-2.1,x,x,x
COc1ccc(NC(=O)CSc2ccccn2)cc1,13.8,29.2,x,35.6*,-3.7
O=C(Nc1nc2ccccc2s1)Nc1ccc(F)cc1F,35.9,22.3,x,37.9*,50.2*
Nn1cnnc1N/N=C/c1ccc(Cl)c([N+](=O)[O-])c1,-97.6*,x,-13.6,0.0,-97.5
O=C1NC(=Nc2ccccc2)S/C1=C/c1cccs1,2.9,x,48.2,51.2*,36.6
Cc1c(Cl)c(C(=O)NC2CCCC2)nn1C,16.9,3.6,x,-0.8,60.7*
CCOC(=O)c1c(COc2ccccc2)oc2ccc(O)cc12,73.6,x,x,x,105.0*
COc1cccc(C(=O)NCCOc2cc(C)cc(C)c2)c1,-12.4,x,-1.0,x,-8.3
COc1ccccc1OCCSc1nc(N)cc(N)n1,9.7,32.0,x,15.4,20.7
CCc1ccc(NC(=O)c2sccc2-n2cccc2)cc1,15.4,20.5,10.3,9.5,53.2*
COc1ccc(/C=C2\SC(=O)N(CCNC(=O)C3CSC4(C)CCC(=O)N34)C2=O)cc1 (stereo unspecified),1.8,x,26.4,3.5,7.7
CCCNC(=O)NC[C@H]1[C@H](c2ccc(C3=CCCC3)cc2)[C@@H](CO)N1C(=O)CC,x,3.0,x,x,x
COc1ccc2oc(C(=O)NC3CCCCC3)c(C)c2c1,37.4,u,112.3*,28.8,60.8*
CC(C)(C)c1ccc2c(c1)OC(C(=O)N/N=C\c1ccc[nH]1)CO2 (stereo unspecified),-73.3*,-12.4,8.4,-12.8,-74.6
O=C(N/N=C/c1ccco1)C1(O)c2ccccc2-c2ccccc21,14.2,x,x,-3.5,55.6*
Cc1cccc(-c2noc(C3CCCCC3)n2)c1,14.8,63.3*,36.7,x,37.5
CCC(C)(C)NC(=O)C(c1ccc(C)cc1)N(Cc1cccs1)C(=O)c1ccc2c(c1)OCCO2 (stereo unspecified),22.5,6.7,0.0,x,55.2*
O=C(c1ccc(Cl)cc1)N1CCc2ccccc21,12.2,13.9,x,0.6,15.8
